# EWS-Fli inh: EWS/Fli transcriptional activity inhibition. A673 NR0B1-luciferase reporter, viability-normalised. inhibition, % at 12.6 µM. actives 0.67% (n = 350,000);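 active means mean inhibition of at least 50% after viability correction, with every replicate also passing that limit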;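 further: firefly luciferase signal divided by Alamar Blue viability fluorescence both relative to DMSO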
# CF NFkB block: blocks PAF-induced NF-kB reporter in cystic fibrosis cells | KKLEB NF-kB-GFP reporter, GFP fluorescence overnight | actives 0.86% (n = 360,000) | inhibition, % at 5 µM | AID 588850;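 active means at least 50% inhibition at 5 µM, scaled per plate between neutral and stimulator controls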;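 further: PAF is a Pseudomonas aeruginosa culture filtrate used as stimulus; plate controls were PAF-stimulated DMSO wells for no effect and unstimulated DMSO wells for full effect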
# PAX8 reporter: PAX8 transcriptional activity inhibition; RMG-I TPO-luciferase reporter, SteadyGlo, 24 h; inhibition, % at 12.6 µM; actives 1.2% (n = 360,000);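 active means mean replicate inhibition at least 60% with every replicate also reaching 60%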;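 further: luciferase light reporting Pax8 driven TPO promoter activity; plate controls were median of neutral control wells for no effect and mitoxantrone controls for full effect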
# LGR2 inh: blocks bursicon-induced cAMP signaling via Drosophila LGR2. inhibition, % at 9.99 µM. actives 0.35% (n = 380,000). AID 720647. HEK293 LGR2, CRE-luciferase, bursicon-stimulated, 4 h;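 active means drop in luminescence signal, shown as inhibition above about 50% in the replicate tests, limit read from the data, passing the limit was not always enough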;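 further: agonist challenge used bursicon conditioned medium at about half maximal strength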
# KKLEB tox: counter-screen for CF NF-kB inhibitors: cytotoxicity | activity change (cytotoxicity), % at 5 µM | KKLEB CF airway cells viability, ATPlite luminescence, overnight; active compounds read low; cells stimulated with P. aeruginosa culture filtrate | actives 0.36% (n = 360,000);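 active means corrected activity change at or below -50% at 5 µM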
# Shn3 inh set2: reduces Shn3 3'UTR luciferase signal in osteoblasts; Clone20 osteoblast Shn3 3'UTR firefly luciferase, 24 h; inhibition, % at 12.5 µM; actives 0.52% (n = 360,000);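 active means mean inhibition of at least 75% with every replicate also reaching 75%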;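 further: 0% = median of neutral control wells and 100% = pilot-screen positive control compound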
# Numbers without * were called inactive; ? = inconclusive; . = no result shown. Sampled rows, rich in hits. Any-hit rate of the full collection: about 2%.
SMILES,EWS-Fli inh,CF NFkB block,PAX8 reporter,LGR2 inh,KKLEB tox,Shn3 inh set2
CCCCN(C(C)=O)c1ccc2c(c1)C1CC2CCN1C(=O)OCc1ccccc1 (centres undefined),5,9,29,15,-17,90*
Cc1ccc(NC(=O)CSc2nnnn2-c2ccc3c(c2)OCO3)cc1C,.,65*,.,.,-54*,39
C[C@@H]1CN([C@H](C)CO)C(=O)c2cc(NS(=O)(=O)c3cccs3)ccc2O[C@@H](C)CCCCO[C@@H]1CN(C)Cc1ccc(C(F)(F)F)cc1,-1,.,94*,-10,.,.
CC1CCN(c2ccc(-c3cccc(NC(=O)c4ccco4)c3)nn2)CC1,32,16,-62,-26,-45,-49
C=CCC[C@H](Cc1ccc(F)cc1)C(=O)OC[C@@H](Cc1c[nH]c2ccccc12)NC(=O)[C@H](CC=C)CC(=O)N(CCO)Cc1ccccc1,6,14,77*,19,-12,?
C[C@@H]1CCCCO[C@@H](CN(C)C(=O)Nc2ccc3c(c2)OCO3)[C@H](C)CN([C@H](C)CO)C(=O)c2cc(NC(=O)Nc3ccc4c(c3)OCO4)ccc2O1,-72,.,-21,8,.,.
C[C@H](O)C#Cc1ccc2c(c1)O[C@H](CN(C)Cc1ccc(-c3ccccc3)cc1)[C@@H](C)CN([C@@H](C)CO)S2(=O)=O,9,.,109*,9,.,.
OCC1CCCN(c2nc(CN3CCCCC3)nc3scc(-c4ccccc4)c23)C1 (centres undefined),12,14,0,-1,-15,25
O=C(C[C@H]1C[C@H]2c3cc(NS(=O)(=O)c4ccc(F)cc4)ccc3O[C@H]2[C@@H](CO)O1)NCCN1CCCCC1,-16,.,-11,7,.,.
O=C(O)c1ccccc1C(=O)NCCc1ccc(Cl)cc1,-6,10,18,16,1,-47
O=C(Nc1ccccc1F)N1CC(=O)N2[C@@H](CO)[C@@H](c3ccc(C#CC4CCCC4)cc3)[C@@H]2C1,-14,.,11,13,.,.
C=CCNc1nc(-c2ccccn2)nnc1-c1ccccc1,.,28,?,.,-31,91*
C[C@@H]1CN([C@@H](C)CO)C(=O)Cc2cc(NS(=O)(=O)c3ccccc3)ccc2O[C@@H]1CN(C)C(=O)Nc1cccc2ccccc12,6,.,73*,11,.,.
OC[C@@H]1[C@H](c2ccc(C#CC3CC3)cc2)[C@H]2CN(CCC(F)(F)F)CCCCN12,-1,.,-20,.,.,.
N#Cc1nc(Nc2cccc(Cl)c2)c2ncn(C3CCCC3)c2n1,1,51*,34,-5,-54*,-9
O=C(CCc1ccc(O)cc1)c1c(O)cc(O)cc1O,-5,8,11,3,18,-15
Cc1ccc(C)c(C(=O)NCCN(C)C)c1,.,-13,.,.,0,-8
Cc1ccc2nc(CSc3nc(C)ccc3C#N)[nH]c2c1,-27,-21,.,76*,-10,-32
Cn1nc(-c2ccc(Cl)cc2)nc2c(=O)n(C)c(=O)nc1-2,.,.,.,.,.,118*
CCc1c(C)c(C#N)c2nc3ccccc3n2c1NC,7,12,8,9,-9,4
O=C(Nc1cccc(-c2csc(Nc3ccccc3)n2)c1)c1cc([N+](=O)[O-])cc(C(F)(F)F)c1,-32,-37,-6,-25,0,-2
O=[N+]([O-])c1ccc(O)c2ncccc12,40,-18,25,101*,4,57
COc1ccc(C(=O)Nc2ccccc2C(N)=O)cc1,.,2,.,-14,-26,-54
CCOC(=O)c1sc(=S)n(C)c1NC(=O)c1ccccc1Cl,-2,-13,76*,-3,3,14
Cc1ccc(N=C2NC(=O)/C(=C/c3cn(C)c4ccccc34)S2)cc1C,5,53*,9,1,0,-10
SMILES,EWS-Fli inh,CF NFkB block,PAX8 reporter,LGR2 inh,KKLEB tox,Shn3 inh set2
CCn1c(-c2ccccc2)csc1=Nc1ccc(S(=O)(=O)O)cc1,10,4,-6,18,9,2
C[C@H](O)C#Cc1cnc2c(c1)C(=O)N([C@H](C)CO)C[C@@H](C)[C@@H](CN(C)C(=O)c1ccccc1F)O2,3,.,.,15,.,.
COC(=O)c1cc(OC)c(OC)cc1NC(=S)Nc1cc(Cl)ccc1OC,3,4,78*,-3,-20,-5
COc1ccc(/C=C/C(=O)OCC(=O)Nc2ccc(C)cc2)cc1S(=O)(=O)N1CCOCC1,-4,-4,76*,-5,12,2
Oc1ccc(-c2nc3ccccc3s2)cc1,-33,-35,-105,-44,-11,-32
O=C(C[C@@H]1C[C@H]2c3cc(NC(=O)C4CCOCC4)ccc3O[C@H]2[C@H](CO)O1)NCc1ccc(Oc2ccccc2)cc1,17,.,90*,7,.,.
Cc1c(N/N=C(\C#N)C(=O)c2ccc(Cl)cc2)c(=O)n(-c2ccccc2)n1C,.,12,64*,12,7,90*
Cc1noc(C)c1S(=O)(=O)N(C)C[C@H]1Oc2ccc(NS(=O)(=O)c3ccc(F)cc3)cc2CC(=O)N([C@H](C)CO)C[C@H]1C,0,.,.,-3,.,.
Cc1cc(N/N=C/c2ccc(O)cc2O)nc(-c2ccccc2O)n1,.,78*,.,.,-2,20
C[C@@H]1CN([C@H](C)CO)C(=O)c2cc(NC(=O)c3ccccc3)ccc2O[C@@H](C)CCCCO[C@@H]1CN(C)Cc1ccc(C(F)(F)F)cc1,6,.,91*,18,.,.
Cc1onc(-c2ccccc2Cl)c1C(=O)N1CCN(C=O)CC1,.,-12,4,7,-5,-10
O=C(Nc1cccc(Cl)c1)Nc1nnc(-c2ccncc2)s1,2,73*,104*,54*,-58*,35
COc1ccc(OC)c(-c2cnc(OC(C)(C)C)nc2OC(C)(C)C)c1,71*,16,11,24,-6,-32
O=C(c1ccc(F)cc1)N1C[C@@H]2N[C@H](C1)C2c1ccc(-c2cncnc2)cc1 (some centres undefined),-5,.,4,7,.,.

# Screens (PubChem BioAssay)
